Data on 36 compounds can be found in PubChem BioAssay (NCATS).

Records with an inconclusive call do not appear. Active and inactive are the calls of the source. Calls follow the shape of the dose curve; as a rule, active = well fitted cell-killing curve with a large enough effect; inconclusive = small, poorly fitted or top-dose-only effect; inactive = no such curve, though single readings can be large or run the other way.
Potency is read from the fitted curve at half-maximal effect.

The nature of this assay: qHTS of pediatric cancer cell lines to identify multiple opportunities for drug repurposing: Primary screen for LAN-5 cells (AID 1347100).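 As to activity change, negative = cytotoxic: plate controls were DMSO neutral control for no effect and bortezomib positive control for full effect.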 To be noted: LAN-5 neuroblastoma viability, CellTiter-Glo luminescence, 48 h; series mostly up to 46 µM; activity change, negative = cytotoxic: at the top concentration. A digest of the protocol: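 Viability after 48 h compound treatment at 37C, 500-1,000 cells/well, read as ATP luminescence with CellTiter-Glo. Primary screens used 11-point (MIPE, 0.78 nM-46 µM) or 8-point (NPC, 0.59 nM-46 µM) final concentrations; follow-up screens used 11-point dilutions.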
As for `CCc1cc(-c2n[nH]c(C)c2-c2ccc3c(c2)OCCO3)c(O)cc1O`, the Potency was 5.9 µM (active).
Turning to `c1ccc(-c2oc3ncnc(NC[C@@H]4CCCO4)c3c2-c2ccccc2)cc1`, the Potency was 18.7 µM (active).
On the same count and under the same terms, the result for `CCC(C)SSc1ncc[nH]1` (stereo unspecified) reads 14.8 µM (active); that for `NC(=O)c1nnn(Cc2cc(Cl)c(C(=O)c3ccc(Cl)cc3)c(Cl)c2)c1N`, 20.9 µM (active).
Still for that read-out and setting: with `Cc1ccc(C(=O)N(CCCN)[C@@H](c2oc3cc(Cl)ccc3c(=O)c2Cc2ccccc2)C(C)C)cc1` the figure was 0.001 µM (active).
On the same count and under the same terms, with `CN(C)S(=O)(=O)c1ccc2c(c1)C(=Cc1cc3c([nH]1)CCCC3)C(=O)N2` the figure was 2.35 µM (active).
As to `CC(C)n1c(C=C[C@H](O)C[C@H](O)CC(=O)O)c(-c2ccc(F)cc2)c2ccccc21`, the “activity change, negative = cytotoxic” value was -8.51% (inactive).
As for `Nc1ccn([C@@H]2O[C@H](CO)[C@@H](O)[C@H]2O)c(=O)n1`, the Potency was 0.0935 µM (active).
Regarding `CC1(C)CC(=O)c2c(C(F)(F)F)nn(-c3ccc(C(N)=O)c(NC4CCC(O)CC4)c3)c2C1` (stereo unspecified), the Potency is 0.148 µM (active).
On the same count and under the same terms, the result for `CN1CCN(c2cccc(Nc3nc4c(-c5ccc(S(C)(=O)=O)cc5)cccn4n3)c2)CC1` reads 13.2 µM (active); that for `Cc1csc(-c2nnc(Nc3ccc(Oc4ncccc4-c4ccnc(N)n4)cc3)c3ccccc23)c1`, 0.001 µM (active); that for `OC(c1cc(C(F)(F)F)nc2c(C(F)(F)F)cccc12)C1CCCCN1` (stereo unspecified), 33.2 µM (active).
Turning to `COc1ccc2c(c1)c(C1=C(c3c[nH]c4ccccc34)C(=O)NC1=O)cn2CCCN(C)C`, the Potency is 16.6 µM (active).
Consider `OCCn1cc(-c2ccc3c(c2)CCC3=NO)c(-c2ccncc2)n1`, for which the “activity change, negative = cytotoxic” value was -14.1% (inactive).
As to `O=C(Nc1cccc(Cl)c1)Nc1ncc(CCNc2ncnc3ccsc23)s1`, the Potency is 0.132 µM (active).
`COc1cc2c(cc1OC)CC(=O)N(CCCN(C)C[C@H]1Cc3cc(OC)c(OC)cc31)CC2`: the “activity change, negative = cytotoxic” value was -2.62% (inactive).
For the compound `C[C@H]1COC2=C1C(=O)C(=O)c1c2ccc2c1CCCC2(C)C`, the “activity change, negative = cytotoxic” value is -3.35% (inactive).
For `CNC(=O)[C@H](Cc1ccccc1)NC(=O)[C@H](CC(C)C)[C@H](CSc1cccs1)C(=O)NO`, the “activity change, negative = cytotoxic” value is -17.1% (inactive).
`CC[C@H](NC(=O)[C@H](C)NC)C(=O)N1C[C@@H](O)C[C@H]1Cc1c(-c2[nH]c3cc(F)ccc3c2C[C@H]2C[C@H](O)CN2C(=O)[C@H](CC)NC(=O)[C@H](C)NC)[nH]c2cc(F)ccc12`: the Potency is 0.372 µM (active).
For `CC1=C[C@@H]2[C@@H]([C@@H](O)C[C@@]3(C)[C@H]2C[C@@H](C)[C@]3(O)C(=O)CO)[C@@]2(C)Cc3cnn(-c4ccccc4)c3C=C12`, the Potency was 23.5 µM (active).
Regarding `CCC(c1ccc(O)cc1)C(CC)c1ccc(O)cc1` (stereo unspecified), the “activity change, negative = cytotoxic” value is -103% (inactive).
Regarding `O=C(c1ccc(C=Cc2n[nH]c3ccccc23)cc1)N1CCNCC1`, the Potency is 0.833 µM (active).
As for `CCn1c(-c2nonc2N)nc2cncc(CNC3CCNCC3)c21`, the Potency is 20.9 µM (active).
Regarding `CNc1nc(-c2ccc3c(N)n[nH]c3c2)cc(N2C[C@@H](C(=O)NC3CCCCC3)CC[C@@H]2C)n1`, the Potency was 26.4 µM (active).
For the compound `CN(C)CCCNC(=O)c1ccc(-c2cc(O)c3ncccc3c2)cc1`, the “activity change, negative = cytotoxic” value was -22.3% (inactive).
Consider `Clc1ccc(COC(Cn2ccnc2)c2ccc(Cl)cc2Cl)c(Cl)c1` (stereo unspecified), for which the Potency is 23.5 µM (active).
Turning to `COC(=O)N1CCN(Cc2cccc(NC(=O)Nc3ccc(C)nc3)c2F)CC1`, the “activity change, negative = cytotoxic” value is -11.7% (inactive).
As for `Cc1ccc2c(c1)c1c(n2CCc2ccc(C)nc2)CCN(C)C1`, the “activity change, negative = cytotoxic” value is -26.4% (inactive).
As to `CC(O)=C(C#N)C(=O)Nc1ccc(C(F)(F)F)cc1`, the “activity change, negative = cytotoxic” value was -13.6% (inactive).
Regarding `CCCCCCOC(=O)N=C(N)c1ccc(NCc2nc3cc(C(=O)N(CCC(=O)OCC)c4ccccn4)ccc3n2C)cc1`, the Potency was 23.5 µM (active).
As for `CC(=O)Nc1cccc(-n2c(=O)n(C3CC3)c(=O)c3c(Nc4ccc(I)cc4F)n(C)c(=O)c(C)c32)c1`, the Potency is 18.7 µM (active).
The same measure, in the same setting: the result for `Cc1ccc(NC(=O)c2ccc(CN3CCN(C)CC3)cc2)cc1Nc1nc(-c2cccnc2)cs1` reads 18.7 µM (active); that for `Cc1ccc(S(=O)(=O)Nc2nc3ccccc3nc2Nc2ccc3nsnc3c2)cc1`, 0.0323 µM (active).
Consider `COc1ccc2c(c1)CC[C@H]1[C@@H]2CC[C@]2(C)[C@@H](NCCCCCCN3C(=O)C=CC3=O)CC[C@H]12`, for which the “activity change, negative = cytotoxic” value was 6.18% (inactive).
In the case of `COc1ccc(Cn2ccc3ccc(C(=O)NO)cc32)cc1`, the Potency is 20.9 µM (active).
In the case of `C[C@@]1(c2cc(-c3cncnc3)c(F)cc2F)CCSC(N)=N1`, the Potency is 3.72 µM (active).
